The source of these data is the supplement of paper PMC8728848.

Shown is part of a subset that was picked to be rich in the strongest signals.

What all share (test): glycan array binding signal (z-score within array); higher = stronger binding
Holding throughout (conditions): glycan notation: IUPAC condensed, linker removed; mutation: F335Y

Test [1] addresses Fuc(a1-2)Gal(b1-3)GalNAc(b1-3)Gal. In short, it runs like this:
(§1)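 Columns mapping to the same glycan were averaged after glycan names were converted to IUPAC-condensed notation. The data come from 3228 arrays in the Consortium for Functional Glycomics database, limited to those with an available protein sequence. Binding is reported as a within-array Z-score averaged across arrays of one protein sequence and across linkers.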

For test [2], the target named is Fuc(a1-2)Gal(b1-3)GalNAc(b1-4)[Neu5Ac(a2-3)]Gal(b1-4)Glc. Put shortly:
as §1

Test [3] has as its target Fuc(a1-3)[Gal(b1-4)]GlcNAc(b1-4)Gal(b1-4)[Fuc(a1-3)]GlcNAc. Put shortly:
as §1

The next test addresses Gal(a1-6)Glc. In short, it runs like this: as §1
The target in test [4] is Gal(b1-3)[GlcNAc(b1-6)]GalNAc. Put shortly: as §1
In test [5] the target is Gal(b1-4)GlcNAc(b1-3)GalNAc. In short, it runs like this:
as §1

The next test deals with Gal6S(b1-4)Glc6S. In short, it runs like this:
as §1

Test [6] addresses GlcNAc(b1-2)Gal(b1-3)GalNAc. In short, it runs like this: as §1
Another test concerns the target GlcNAc(b1-3)Gal. Put shortly:
as §1

The target of another test is GlcNAc(b1-3)GalNAc. In short, it runs like this: as §1
The target in another test is GlcNAc(b1-3)Man. Put shortly:
as §1

The target in test [7] is Man(a1-2)Man(a1-2)Man(a1-6)[Man(a1-3)]Man. Put shortly: as §1
Test [8] concerns the target Man(a1-2)Man(a1-3)[Man(a1-2)Man(a1-6)]Man. Put shortly:
as §1

The target in test [9] is Man(a1-2)Man(a1-3)[Man(a1-2)Man(a1-6)]Man(a1-6)[Man(a1-2)Man(a1-2)Man(a1-3)]Man. Put shortly: as §1
Test [10] has as its target Man(a1-2)Man(a1-6)[Man(a1-3)]Man(a1-6)[Man(a1-2)Man(a1-2)Man(a1-3)]Man(b1-4)GlcNAc(b1-4)GlcNAc. Put shortly: as §1
The target of test [11] is Man(a1-3)[Man(a1-6)]Man(a1-6)[Man(a1-2)Man(a1-3)]Man(b1-4)GlcNAc(b1-4)GlcNAc. In short, it runs like this:
as §1

Test [12] has as its target Man(a1-3)[Man(a1-6)]Man(a1-6)[Man(a1-3)]Man. In short, it runs like this: as §1
Test [13] has as its target Neu5Ac(a2-3)Gal(b1-3)GalNAc. In short, it runs like this:
as §1

For test [14], the target named is Neu5Ac(a2-3)Gal(b1-4)GlcNAc(b1-6)[Neu5Ac(a2-3)Gal(b1-3)]GalNAc. Put shortly: as §1
Test [15] deals with Neu5Ac(a2-6)Gal(b1-4)GlcNAc(b1-3)Gal(b1-4)[Fuc(a1-3)]GlcNAc(b1-3)Gal(b1-4)[Fuc(a1-3)]GlcNAc. Put shortly:
as §1

B1: Surfactant Protein D (Human); Neck + Carbohydrate Recognition Domain (NCRD) (Homo sapiens) (protein)
chain: MLLFLLSALVLLTQPLGYLEAEMKTYSHRTMPSACTLVMCSSVESGLPGRDRDGREGPRGEKGDPGLPGAAGQAGMPGQAGPVGPKGDNGSVGEPGPKGDTGPSGPPGPPGVPGPAGREGALGKQGNIGPQGKPGPKGEAGPKGEVGAPGMQGSAGARGLAGPKGERGVPGERGVPGNTGAAGSAGAMGPQGSPGARGPPGLKGDKGIPGDKGAKGESGLPDVASLRQQVEALQGQVQHLQAAFSQYKKVELFPNGQSVGEKIFKTAQFVKPFTEAQLLCTQAGGQLASPRSAAENAALQQLVVAKNEAAFLSMTDSKTEGKFTYPTGESLVYSNWAPGEPNDDGGSEDCVEIYTNGKWNDRACGEKRLVVCEF
Regarding B1, the “glycan array binding signal (z-score)” value was -0.184 in test [1]; -0.189 in test [2]; -0.183 in [3]; -0.189 with Gal(a1-6)Glc; -0.185 in [4]; -0.191 in test [5]. The “glycan array binding signal (z-score)” value with Gal6S(b1-4)Glc6S is -0.187; in [6], -0.189; with GlcNAc(b1-3)Gal, -0.18; with GlcNAc(b1-3)GalNAc it was -0.193; with GlcNAc(b1-3)Man, -0.187; in [7], 5.87. For the same molecule, the “glycan array binding signal (z-score)” value in test [8] was 7.66; in test [9], 7.37; in test [10], 5.84; in test [11], 7.18; in test [12] it was 3.93; in test [13], -0.19. The “glycan array binding signal (z-score)” value in test [14] is -0.178; in test [15], -0.122.
